Shown are actives, neighbours in structure and some others; about 0.76% of the full set was active somewhere.
sEH activator: soluble epoxide hydrolase activators, primary screen, biochemical, human sEH | Bifunctional epoxide hydrolase 2 (Homo sapiens), P34913 | purified human sEH enzymatic activity, activator screen | activation, % at 2 µM | actives 0.04% (n = 91,000); in the data active = activation above about 37%
Target sequence (P34913 whole entry, looked up): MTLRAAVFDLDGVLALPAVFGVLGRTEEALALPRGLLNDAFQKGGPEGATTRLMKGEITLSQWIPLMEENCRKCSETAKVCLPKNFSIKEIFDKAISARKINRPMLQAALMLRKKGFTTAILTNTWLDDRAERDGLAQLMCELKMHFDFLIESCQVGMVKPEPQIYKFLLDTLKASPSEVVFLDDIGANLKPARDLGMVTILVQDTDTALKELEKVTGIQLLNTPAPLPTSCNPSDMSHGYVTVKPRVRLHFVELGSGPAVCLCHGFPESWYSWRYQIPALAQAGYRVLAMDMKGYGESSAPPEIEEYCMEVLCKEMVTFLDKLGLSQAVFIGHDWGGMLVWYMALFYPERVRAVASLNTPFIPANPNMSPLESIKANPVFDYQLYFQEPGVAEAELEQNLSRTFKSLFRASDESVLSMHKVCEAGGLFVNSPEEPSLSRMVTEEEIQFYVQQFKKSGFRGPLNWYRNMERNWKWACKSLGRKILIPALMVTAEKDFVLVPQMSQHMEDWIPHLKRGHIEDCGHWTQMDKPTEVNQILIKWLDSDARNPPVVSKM
MRP1 act: H69AR viability gain despite doxorubicin, primary screen, MRP-1 activator project, H69AR cells, CellTiter-Glo | viability rescue | viability increase, % at 10 µM | actives 0.61% (n = 140,000) | AID 799, 2007;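 active = viability gain under doxorubicin at or above a set limit, the compound median plus 3 SD, cut at about 4.7% in these data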;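 note: MRP-1 overexpressing cells given doxorubicin 25 µM after compound pretreatment; 18-22 h compound pretreatment then 72 h with doxorubicin before readout; 0% = doxorubicin-only wells and 100% = vehicle-treated cells without doxorubicin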
sEH inhibitor: soluble epoxide hydrolase inhibitors, primary screen, biochemical, human sEH; actives 0.34% (n = 91,000); Bifunctional epoxide hydrolase 2 (Homo sapiens), P34913; inhibition, % at 2 µM; recombinant human sEH enzymatic activity assay; AID 707, 2007; in the data active = inhibition above about 80%
MRP reversal: reversal of MRP1-mediated doxorubicin resistance, primary screen, H69AR cells, doxorubicin co-treatment; H69AR cells + 2 uM doxorubicin, CellTiter-Glo, 72 h; differential viability (reversal), % at 10 µM; actives 0.04% (n = 85,000);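 active = viability drop by adding the cancer drug above about 55%, with treated viability meeting a 40% cutoff, limit read from the data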;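 note: viability without doxorubicin minus viability with 2 µM doxorubicin for each compound; larger differential means the compound sensitizes cells more to doxorubicin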
An asterisk follows results filed as active; x = no result given.

SMILES	sEH activator	MRP1 act	sEH inhibitor	MRP reversal
CCOc1ccc(NC(=O)N2CCC(c3ccc(C)cc3)C2)cc1 (stereo unspecified)	-82	0	82*	0
COc1ccc(-c2cc3nc(C)cc(N4CC(C)CC(C)C4)n3n2)cc1 (stereo unspecified)	5	5.1*	-1	7
Cc1ccc(C2=NC3(CCCCC3)N=C2SCC(=O)Nc2ccc3c(c2)OCCO3)cc1	x	-4	x	x
COc1cc(C2Nc3cccc4cccc(c34)N2)ccc1OC(C)=O	-5	-1	6	x
Cc1cccc(N2CCN(CC(O)COCc3cccs3)CC2)c1C (stereo unspecified)	x	-1	x	x
COC(=O)C1=C(C(=O)OC)C2C(C)=CC(C)=CN2C(C(=O)OC)=C1C(=O)OC (stereo unspecified)	x	-2	x	x
O=C(NC(=S)Nc1ccccn1)c1cc(-c2ccccc2)nc2ccccc12	x	7.5*	x	x
CCCCOC(=O)C1=C(C)NC(=O)NC1c1ccc([N+](=O)[O-])s1 (stereo unspecified)	x	-2	x	x
Cc1ccc2nc(-c3cccc(NS(C)(=O)=O)c3)cc(-c3ccccc3)c2c1	x	-2	x	x
COc1ccc(-c2nc(C(F)(F)F)c(OC)o2)cc1OC	x	1	x	x
Cc1ccc(NC(=O)c2cc(S(=O)(=O)N3CCOCC3)c(Br)s2)cc1	x	-2	x	x
CN=C1S/C(=C\c2cc(C)n(-c3ccccc3F)c2C)C(=O)N1C	-1	5.9*	3	x
NNC(=O)c1cccc(COc2cccc(Br)c2)c1	-81	1	82*	x
COc1ccc(OC)c(/C=N/NC(=O)c2csc3ccccc23)c1	-84	0	84*	x
Cc1oc(C(=O)Nc2ccc(C(=O)O)cc2)cc1COc1ccccc1	13	7.2*	-15	2
Cc1cc2nc(-c3ccc(SCC(=O)N4CCN(C(=O)c5ccco5)CC4)nc3)[nH]c2cc1C	-81	-4	81*	-9
Cc1ccc(C(C(=O)Nc2ccc3c(c2)OCO3)N(C)C(=O)Cc2c[nH]c3ccccc23)cc1 (stereo unspecified)	x	-4	x	x
CS(=O)(=O)N(Cc1ccc(C(=O)NCCSCc2ccco2)cc1)c1ccccc1	-81	-1	81*	9
Cc1[nH]c2ccccc2c1C(=O)C(=O)NCCC1=CCCCC1	x	12*	x	x
C=CCSC1=NC(=O)/C(=C/c2cccs2)S1	x	8.8*	x	x
COCCn1c(-c2cccc([N+](=O)[O-])c2)nc2c1c(=O)[nH]c(=O)n2Cc1ccccc1	x	-1	x	x
CC(=O)c1cccc(NC(=O)NC(C)C2CCCO2)c1 (stereo unspecified)	-4	-1	4	-2
Cc1cc(C)cc(-n2c(C)cc(/C=C3\C(=N)N4N=C(CC(C)C)SC4=NC3=O)c2C)c1	x	4.7*	x	x
O=C1c2cccc(OCc3ccc(F)cc3)c2CCN1Cc1ccccc1	x	1	x	x
C/C(=N\NC(=S)Nc1cc(S(=O)(=O)N2CCOCC2)ccc1Cl)c1ccccc1F	x	1	x	x
SMILES	sEH activator	MRP1 act	sEH inhibitor	MRP reversal
Cc1ccc(CC2S/C(=C(/C#N)C(=O)NCc3ccco3)N(c3ccccc3)C2=O)cc1 (stereo unspecified)	-8	6.6*	7	-33
Cc1ccc(/C=C2\SC(=S)N(CCC(=O)NNS(=O)(=O)c3ccc(C)cc3)C2=O)cc1	x	5.7*	x	x
O=C(COc1ccc(Cl)cc1Cl)NNC(=S)Nc1ccc(F)cc1	-28	-3	28	x
O=C(N[C@@H](Cc1ccccc1)C(=O)NC1CCCCCC1)c1ccco1	-80	-1	80*	x
Cc1cccc(-n2c(C)cc(/C=C3\C(=N)N4N=C(CC(C)C)SC4=NC3=O)c2C)c1	x	0	x	x
COc1cccc(/C=N/N2C(=O)CSC2=S)c1O	x	8.0*	x	x
Cc1ccc(NC2(c3nnnn3-c3c(C)cccc3C)CCCCC2)cc1	x	-3	x	x
COc1ccc(NC(=O)N2CCCC(c3nc(-c4ccc(C(C)C)cc4)no3)C2)cc1 (stereo unspecified)	-92	0	92*	2
CN(C)S(=O)(=O)c1ccc(C(=O)Nc2nnc(SCc3cccc(F)c3)s2)cc1	x	0	x	x
COc1ccc(NC(=O)Cn2cc(C(=O)c3ccco3)c3ccccc32)cc1	-3	6.7*	7	12
CC(C)c1ccc(NC(=O)N2CCC(c3nc4ccccc4o3)CC2)cc1	-96	2	96*	3
COC(=O)C1C(=O)c2c([nH]c(C(=O)OC3CCCC3C)c2C)CC1C (stereo unspecified)	x	1	x	-9
COc1ccccc1NC(=O)C1=C(C)NC(=O)NC1c1cc(C)cs1 (stereo unspecified)	x	-1	x	x
Cc1nn(Cc2c(F)c(F)c(F)c(F)c2F)c(C)c1NC(=O)c1ccc(COc2ccc(Cl)cc2Cl)o1	x	-4	x	x
Cc1cc(OCC(=O)Nc2ccc(S(=O)(=O)NC3=NCCCCC3)cc2)c(C(C)C)cc1Cl	x	-3	x	x
O=C(Nc1ccn(Cc2c(F)c(F)cc(F)c2F)n1)c1ccc(COc2ccc(Cl)cc2Cl)o1	-10	13*	11	x
CN(C#N)c1nc(Cl)nc(Nc2cccc(Cl)c2)n1	x	-3	x	x
Cc1ccc(CN2CCc3c(OCC(=O)Nc4cc(C)ccc4C)cccc3C2=O)cc1	x	-2	x	x
Cc1cc(N2CCOCC2)ccc1/C=C\[N+](=O)[O-]	x	-5	x	x
Cc1cc(Br)ccc1NC(=O)CNC(=O)CN(C)Cc1nc2ccccc2c(=O)[nH]1	-15	4.9*	14	-19
CCCCNC1C(CC)C(CCC)C(C#N)(C#N)C1(C#N)C#N (stereo unspecified)	44*	-2	-48	x
CCNC(=O)/C(=C\C=C\c1ccccc1)NC(=O)c1ccc(Br)o1	x	-1	x	x
C=CCSc1nc2sc(C)c(C)c2c(=O)n1N	x	2	x	x
Cc1cc(C)nc(NN2C(=O)/C(=C/c3ccccc3)SC2=S)n1	-4	9.7*	5	x
O=C(NC1CCCCCCC1)C1CCN(S(=O)(=O)N2CCC3(CC2)OCCO3)CC1	-88	-2	88*	-29
SMILES	sEH activator	MRP1 act	sEH inhibitor	MRP reversal
CCCn1c(SCC(=O)c2c[nH]c3ccccc23)nnc1-c1ccncc1	x	-2	x	x
COc1ccccc1NC(=S)NC1CCCCCC1	x	-4	x	x
COc1ccc(NS(=O)(=O)c2cc(NC(=O)CNC(=O)c3cccc(OC)c3)ccc2C)cc1	x	0	x	x
Cc1ccc(-c2nn(-c3ccccc3)cc2/C=N/NS(=O)(=O)c2ccccc2)cc1	17	3	-14	x
CC(C)[C@H](NC(=O)c1ccccc1)C(=O)OCC(=O)/C=C1/N(C)c2ccccc2C1(C)C	x	4.8*	x	x
O=C(N/N=C/c1ccccc1OCc1ccccc1)c1cccs1	x	0	x	x
O=C1C2C3C=CC(C4CC34)C2C(=O)N1Cc1ccco1 (stereo unspecified)	x	0	x	x
CCOc1cccc(C(=O)NNC(=O)CCC(=O)O)c1	x	-2	x	x
O=C(CCN1C(=O)/C(=C\c2ccccc2)SC1=S)NNC(=O)c1cccnc1	x	8.8*	x	x
COC(=O)CC1SC(=O)NC1=Nc1ccc(O)cc1 (stereo unspecified)	-3	-2	6	-3
O=C(NC(=S)Nc1ccccc1)c1cc(-c2ccccc2)nc2ccccc12	-15	-1	17	x
O=C(CCCc1nc2ccccc2s1)NC(c1ccccc1)c1ccccc1	x	-1	x	x
O=C(NCCSCc1ccco1)Nc1ccc(Cl)cc1	-72	-1	72	12
